Source: PubChem BioAssay AID1159580 (chemical genetic matrix, 2015)
About 2,000 (36%) of roughly 5,500 compounds were called active. Another 18% or so got no clear call; they are omitted. This is one part of the list. A number with no mark means an inactive call. No stated cut-off is given here; in the data, active means normalized growth mostly below about 0.91 (no sharp cut-off); inconclusive means no clear call, values can overlap the other calls; inactive means mostly above about 0.92.

Assay: chemical genetic growth profiling, strain panel (AID 1159580);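 further: tested at 20 µM; growth read once vehicle control cultures reached saturation at 30 °C; 1 = growth at the plate median or of vehicle wells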
Conditions: growth OD

CCCc1nc2c(C)cc(-c3nc4ccccc4n3C)cc2n1Cc1ccc(-c2ccccc2C(=O)O)cc1
normalized growth (S. cerevisiae deletion strains, locus YJR043C, strain POL32, stronger effect = lower value): 0.991 | normalized growth (S. cerevisiae deletion strains, locus YJR066W, strain TOR1, stronger effect = lower value): 0.952 | normalized growth (S. cerevisiae deletion strains, locus YKL068W, stronger effect = lower value): 1.01 | normalized growth (S. cerevisiae deletion strains, locus YKL085W, strain MDH1 (second series), stronger effect = lower value): 1.08 [resistant] (active) | normalized growth (S. cerevisiae deletion strains, locus YKL085W, strain MDH1, stronger effect = lower value): 1.08 [resistant] (active) | normalized growth (S. cerevisiae deletion strains, locus YKL160W, strain elf1, stronger effect = lower value): 1.03 | normalized growth (S. cerevisiae deletion strains, locus YKL190W, strain CNB1, stronger effect = lower value): 1 | normalized growth (S. cerevisiae deletion strains, locus YKR001C, strain vps1, stronger effect = lower value): 1.02 | normalized growth (S. cerevisiae deletion strains, locus YKR026C, strain gcn3, stronger effect = lower value): 1.02 | normalized growth (S. cerevisiae deletion strains, locus YKR091W, strain srl3, stronger effect = lower value): 1.01 | normalized growth (S. cerevisiae deletion strains, locus YLL001W, strain dnm1, stronger effect = lower value): 1.01 | normalized growth (S. cerevisiae deletion strains, locus YLL026W, stronger effect = lower value): 1 | normalized growth (S. cerevisiae deletion strains, locus YLL041C, strain sdh2, stronger effect = lower value): 1.01 | normalized growth (S. cerevisiae deletion strains, locus YLR027C, strain aat2, stronger effect = lower value): 1 | normalized growth (S. cerevisiae deletion strains, locus YLR039C, strain RIC1, stronger effect = lower value): 0.975 | normalized growth (S. cerevisiae deletion strains, locus YLR058C, strain SHM2, stronger effect = lower value): 1 | normalized growth (S. cerevisiae deletion strains, locus YLR102C, strain apc9, stronger effect = lower value): 1 | normalized growth (S. cerevisiae deletion strains, locus YLR113W, strain HOG1, stronger effect = lower value): 1 | normalized growth (S. cerevisiae deletion strains, locus YLR221C, strain rsa3, stronger effect = lower value): 0.994 | normalized growth (S. cerevisiae deletion strains, locus YLR258W, strain gsy2, stronger effect = lower value): 1.01 | normalized growth (S. cerevisiae deletion strains, locus YLR262C, strain YPT6 (second series), stronger effect = lower value): 0.975 | normalized growth (S. cerevisiae deletion strains, locus YLR262C, strain YPT6, stronger effect = lower value): 0.998 | normalized growth (S. cerevisiae deletion strains, locus YLR268W, strain sec22, stronger effect = lower value): 1 | normalized growth (S. cerevisiae deletion strains, locus YLR320W, strain mms22, stronger effect = lower value): 0.983 | normalized growth (S. cerevisiae deletion strains, locus YLR330W, strain CHS5, stronger effect = lower value): 1 | normalized growth (S. cerevisiae deletion strains, locus YLR342W, strain FKS1 (second series), stronger effect = lower value): 1 | normalized growth (S. cerevisiae deletion strains, locus YLR342W, strain FKS1, stronger effect = lower value): 1 | normalized growth (S. cerevisiae deletion strains, locus YLR357W, strain rsc2, stronger effect = lower value): 1.03 | normalized growth (S. cerevisiae deletion strains, locus YLR370C, strain arc18, stronger effect = lower value): 1.01 | normalized growth (S. cerevisiae deletion strains, locus YLR371W, strain rom2, stronger effect = lower value): 1 | normalized growth (S. cerevisiae deletion strains, locus YLR384C, strain iki3, stronger effect = lower value): 1.03 | normalized growth (S. cerevisiae deletion strains, locus YLR418C, strain cdc73, stronger effect = lower value): 1 | normalized growth (S. cerevisiae deletion strains, locus YML016C, strain PPZ1, stronger effect = lower value): 0.997 | normalized growth (S. cerevisiae deletion strains, locus YML032C, strain rad52, stronger effect = lower value): 1 | normalized growth (S. cerevisiae deletion strains, locus YML120C, strain ndi1, stronger effect = lower value): 1 | normalized growth (S. cerevisiae deletion strains, locus YML124C, strain tub3, stronger effect = lower value): 0.998 | normalized growth (S. cerevisiae deletion strains, locus YMR058W, strain fet3, stronger effect = lower value): 1.01 | normalized growth (S. cerevisiae deletion strains, locus YMR078C, strain ctf18, stronger effect = lower value): 1.02 | normalized growth (S. cerevisiae deletion strains, locus YMR125W, strain sto1, stronger effect = lower value): 0.99 | normalized growth (S. cerevisiae deletion strains, locus YMR129W, stronger effect = lower value): 1.01 | normalized growth (S. cerevisiae deletion strains, locus YMR205C, strain PFK2, stronger effect = lower value): 1 | normalized growth (S. cerevisiae deletion strains, locus YMR223W, strain ubp8, stronger effect = lower value): 1.03 | normalized growth (S. cerevisiae deletion strains, locus YMR231W, strain pep5, stronger effect = lower value): 1.02 | normalized growth (S. cerevisiae deletion strains, locus YMR263W, strain SAP30, stronger effect = lower value): 0.994 | normalized growth (S. cerevisiae deletion strains, locus YMR307W, strain GAS1, stronger effect = lower value): 0.995 | normalized growth (S. cerevisiae deletion strains, locus YNL067W, strain RPL9B, stronger effect = lower value): 0.992 | normalized growth (S. cerevisiae deletion strains, locus YNL071W, strain lat1, stronger effect = lower value): 1.01 | normalized growth (S. cerevisiae deletion strains, locus YNL128W, strain TEP1, stronger effect = lower value): 1.01 | normalized growth (S. cerevisiae deletion strains, locus YNL183C, strain NPR1, stronger effect = lower value): 0.969 | normalized growth (S. cerevisiae deletion strains, locus YNL209W, strain ssb2, stronger effect = lower value): 1 | normalized growth (S. cerevisiae deletion strains, locus YNL233W, strain BNI4, stronger effect = lower value): 0.985 | normalized growth (S. cerevisiae deletion strains, locus YNL248C, strain rpa49, stronger effect = lower value): 1.02 | normalized growth (S. cerevisiae deletion strains, locus YNL250W, strain rad50, stronger effect = lower value): 1.03 | normalized growth (S. cerevisiae deletion strains, locus YNL271C, strain bni1, stronger effect = lower value): 1.02 | normalized growth (S. cerevisiae deletion strains, locus YNL298W, strain CLA4, stronger effect = lower value): 1.02 | normalized growth (S. cerevisiae deletion strains, locus YNL307C, strain MCK1, stronger effect = lower value): 1.01 | normalized growth (S. cerevisiae deletion strains, locus YNL322C, strain KRE1 (second series), stronger effect = lower value): 0.976 | normalized growth (S. cerevisiae deletion strains, locus YNR049C, strain mso1, stronger effect = lower value): 1.02 | normalized growth (S. cerevisiae deletion strains, locus YNR052C, strain pop2, stronger effect = lower value): 1.01 | normalized growth (S. cerevisiae deletion strains, locus YOL006C, strain TOP1, stronger effect = lower value): 0.995 | normalized growth (S. cerevisiae deletion strains, locus YOL012C, strain htz1): 0.863 | normalized growth (S. cerevisiae deletion strains, locus YOL147C, strain pex11, stronger effect = lower value): 1.01 | normalized growth (S. cerevisiae deletion strains, locus YOR001W, strain rrp6, stronger effect = lower value): 0.99 | normalized growth (S. cerevisiae deletion strains, locus YOR061W, strain CKA2, stronger effect = lower value): 0.996 | normalized growth (S. cerevisiae deletion strains, locus YOR069W, strain VPS5, stronger effect = lower value): 1.01 | normalized growth (S. cerevisiae deletion strains, locus YOR070C, strain gyp1, stronger effect = lower value): 1.01 | normalized growth (S. cerevisiae deletion strains, locus YOR080W, strain dia2, stronger effect = lower value): 1.01 | normalized growth (S. cerevisiae deletion strains, locus YOR083W, strain WHI5, stronger effect = lower value): 1.01 | normalized growth (S. cerevisiae deletion strains, locus YOR106W, strain vam3, stronger effect = lower value): 1.03 | normalized growth (S. cerevisiae deletion strains, locus YOR136W, strain idh2, stronger effect = lower value): 1.01 | normalized growth (S. cerevisiae deletion strains, locus YOR144C, strain elg1, stronger effect = lower value): 1.01 | normalized growth (S. cerevisiae deletion strains, locus YOR184W, strain ser1, stronger effect = lower value): 0.999 | normalized growth (S. cerevisiae deletion strains, locus YOR231W, strain MKK1, stronger effect = lower value): 0.998 | normalized growth (S. cerevisiae deletion strains, locus YOR265W, strain rbl2, stronger effect = lower value): 1.01 | normalized growth (S. cerevisiae deletion strains, locus YOR270C, strain vph1, stronger effect = lower value): 0.954 | normalized growth (S. cerevisiae deletion strains, locus YOR290C, strain snf2, stronger effect = lower value): 1.01 | normalized growth (S. cerevisiae deletion strains, locus YOR316C, strain cot1, stronger effect = lower value): 0.999 | normalized growth (S. cerevisiae deletion strains, locus YPL051W, strain arl3, stronger effect = lower value): 1.01 | normalized growth (S. cerevisiae deletion strains, locus YPL055C, strain LGE1, stronger effect = lower value): 0.974 | normalized growth (S. cerevisiae deletion strains, locus YPL078C, strain atp4, stronger effect = lower value): 1.01 | normalized growth (S. cerevisiae deletion strains, locus YPL106C, strain sse1, stronger effect = lower value): 0.996 | normalized growth (S. cerevisiae deletion strains, locus YPL240C, strain hsp82, stronger effect = lower value): 1.01 | normalized growth (S. cerevisiae deletion strains, locus YPL256C, strain CLN2, stronger effect = lower value): 0.969 | normalized growth (S. cerevisiae deletion strains, locus YPR119W, strain clb2, stronger effect = lower value): 1 | normalized growth (S. cerevisiae deletion strains, locus YPR141C, strain kar3, stronger effect = lower value): 1.01 | normalized growth (S. cerevisiae deletion strains, locus YPR163C, strain tif3, stronger effect = lower value): 0.997 | normalized growth (S. cerevisiae deletion strains, locus YPR167C, strain met16, stronger effect = lower value): 1.01 | normalized growth (S. cerevisiae deletion strains, strain wtn01, stronger effect = lower value): 1.05 | normalized growth (S. cerevisiae strains, strain wild type, stronger effect = lower value): 1
